Source: PubChem BioAssay (NCI)
Compounds without any hit were thinned out: in the full panel of roughly 83,000, 20% have a hit.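 Method: cells in 96-well plates; compound added at one concentration; 48 h incubation; percent growth measured; values under 10 scored active.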 A number with no mark means an inactive call. Calls of active or inactive are those of the source.

How the values were obtained:
Test in all cases: NCI-60 one-dose screen, 48 h (100 = growth as untreated, 0 = no growth, -100 = all killed)
Conditions in all cases: 10 µM unless noted
RPMI-8226 leukemia = test system: RPMI-8226 leukemia
OVCAR-8 ovarian = test system: OVCAR-8 ovarian
OVCAR-5 ovarian = test system: OVCAR-5 ovarian
OVCAR-4 ovarian = test system: OVCAR-4 ovarian
SK-OV-3 ovarian = test system: SK-OV-3 ovarian
IGROV1 ovarian = test system: IGROV1 ovarian
OVCAR-3 ovarian = test system: OVCAR-3 ovarian
HS 578T breast = test system: HS 578T breast
NCI/ADR-RES ovarian = test system: NCI/ADR-RES ovarian
T-47D breast = test system: T-47D breast
MDA-MB-435 melanoma = test system: MDA-MB-435 melanoma
SW-620 colon = test system: SW-620 colon
MCF7 breast = test system: MCF7 breast
HCT-116 colon = test system: HCT-116 colon
HCC-2998 colon = test system: HCC-2998 colon
KM12 colon = test system: KM12 colon
MDA-MB-468 breast = test system: MDA-MB-468 breast

SMILES | growth (RPMI-8226 leukemia) | growth (OVCAR-8 ovarian) | growth (OVCAR-5 ovarian) | growth (OVCAR-4 ovarian) | growth (SK-OV-3 ovarian) | growth (IGROV1 ovarian) | growth (OVCAR-3 ovarian) | growth (HS 578T breast) [%] | growth (NCI/ADR-RES ovarian) | growth (T-47D breast) | growth (MDA-MB-435 melanoma) | growth (SW-620 colon) | growth (MCF7 breast) | growth (HCT-116 colon) | growth (HCC-2998 colon) | growth (KM12 colon) | growth (MDA-MB-468 breast)
COc1ccc(C(=O)/C=C/c2cccc3ccccc23)cc1S(N)(=O)=O | -10.6% (active) | -13.6% (active) | 1.13% (active) | 43.5% | 44.7% | 38.7% | -50.7% (active) | 55.2 | 15.1% | -2.6% (active) | 5.32% (active) | -16.1% (active) | -60.3% (active) | -91.9% (active) | -70.2% (active) | -61.2% (active) | -55.7% (active)
NS(=O)(=O)c1ccc(-n2cc(-c3cccc(NC(=O)c4cc(Cl)cc(Cl)c4)c3)nn2)cc1 | 92.6% | 26.8% | 81.2% | 73.6% | 90.2% | 101% | 48.2% | 89.2 | 92.7% | 48% | 50.4% | 54.7% | 37.1% | 45.4% | 51% | 2.24% (active) | 72.8%
O=C1C(=Nc2ccc(F)c(Cl)c2)c2cccc3cccc1c23 | 8.45% (active) | 3.58% (active) | 94.7% | 86.1% |  | 66.4% | 25.3% | 89.9 | 84.1% | 45.3% | -42% (active) | 35.8% | 16.1% | 19% | 108% | 55% | 88.4%
C[C@H]1CN(C(=O)c2ccc3c(NNC(=O)c4ccncn4)nc4cc(F)c(F)cc4n23)CCN1 | 23.6% | 17.2% | 50.4% | 34.7% | 43.7% | 33% | 58.2% | 59.6 | 3.96% (active) | 21.3% | 37.4% | 38% | 17.4% | 21.7% | 61.7% | 37% | 7.53% (active)
COc1cccc(/C=C/C(=O)c2ccc(OC)c(S(N)(=O)=O)c2)c1 | -9.86% (active) | 10.5% |  | 57.7% |  | 42.1% | 16.3% | 91.6 | 13.3% | 21% | 34.1% | 8.39% (active) | 7.97% (active) | -73.8% (active) | 29.7% | -41.6% (active) | 20%
CN1CCN(c2ccc3c(c2)nc(NNC(=O)c2ncccn2)c2cccn23)CC1 | 28.4% | -4.43% (active) | -62.9% (active) | -41.7% (active) | -13.2% (active) | 11.3% | -22.8% (active) | 26.5 | 4.15% (active) | -22.3% (active) | -45.7% (active) | -6.01% (active) | -17.6% (active) | 0.844% (active) | -87.7% (active) | -14.2% (active) | -42.8% (active)
CN1CCN(Cc2ccc(C(=O)Nc3cccc(C#Cc4cccc5[nH]nc(N)c45)c3)cc2C(F)(F)F)CC1 | -45.1% (active) | -98.1% (active) |  | -60.9% (active) | -89.1% (active) | -70.8% (active) | -46.6% (active) |  | -61% (active) | -70.4% (active) | -70.2% (active) | -38.3% (active) | -84% (active) | -90.4% (active) | -93.6% (active) | -68.8% (active) | -89.9% (active)
CN1CCN(c2ccc(C(=O)/C=C/c3ccc(Br)cc3)cc2)CC1 | -0.714% (active) | 2.63% (active) | 39.5% | 61% | 15.8% | 39.4% | 17.7% | 89.6 | 45.1% | 15.2% | 22.5% | 19.4% | 6.72% (active) | 7.41% (active) | 14.7% | 10.6% | -1.53% (active)
O=C1N/C(=N\c2nccs2)S/C1=C\C=C/c1ccccc1 | 39.4% | 13.7% | 61.8% | 44.5% | 77.7% | 30.3% | 50.7% | 85.2 | 37.4% | 32.7% | 44.5% | 41% | 16.1% | 12.1% | 75.7% | 38% | 44.2%
